Hit rate of the full screen: of about 69,000 compounds, about 8,600 (12%) showed an effect of 50% or more. The full list was thinned out, with strong results kept by preference.

This assay deals with Plasmodium berghei. In words: Screen against P. berghei liver stage (PbLuc), transformed with Luciferase, at 10uM. Conditions: tested at 10 uM. The format is functional, HepG2.
In the case of `COCC(=O)N1CCc2nc(-c3cnccn3)nc(O)c2C1`, the INHIBITION was found to be 47.2%.
Then `Cc1nc(CN2CCN(C(C)c3nc(C4CC4)no3)CC2)no1` (stereo unspecified), with -21.9%; and `CN1CCn2c(-c3cnn(C)c3)cnc2C12CCN(CC1CC1)CC2`, with 0.804%; and `CCn1nc(CC(C)C)cc1C(=O)NCCS(=O)(=O)N(C)C`, with 7.25%.
Under `CC1(c2ccc(Br)cc2)CC(=O)N(CCC(N)=O)C1=O` (stereo unspecified) stands -48.3%; under `CCNc1ccnc(NC2CCN(CC(N)=O)CC2)n1`, -9.92%; under `CS(=O)(=O)Nc1cccc(C(=O)Nc2ccc3c(c2)C(=O)NC3)c1`, -13.2%.
Under `COCCCNC(=O)C(C)(C)N(C)C1CCCC1` stands 72.1%.
`Cc1cccc(C(=O)N2CCn3cc(CN4CCCCC4)nc3C2)n1`: the INHIBITION is recorded as 49.7%.
Under `CS(=O)(=O)c1cccc(C(N)c2ccc(Cl)cc2)c1` (stereo unspecified) stands -53.2%; under `CCC(C)C(=O)NCCc1nc(C(F)(F)F)cs1` (stereo unspecified), 5.42%; under `CC(=O)N1CCC2(CC1)CC(Oc1ccccc1)CO2` (stereo unspecified), 33.5%.
As to `COCCN1C(=O)[C@@H]2CC[C@H]1CN(S(=O)(=O)c1ccc(OC)cc1)C2`, the INHIBITION was found to be 1.56%.
Then `CCC(=O)N1CCN(C(=O)c2cn3ccsc3n2)[C@H]2CS(=O)(=O)C[C@H]21`, with 14.9%; and `CC1CCN(CCCNS(=O)(=O)c2cccc(F)c2)CC1`, with -14.9%; and `CC(C)(NCCOc1ccc(CC#N)cc1)c1nccs1`, with -6.34%.
Then `COCCOc1ncccc1C(=O)N(C)c1nccs1`, with 45.2%; and `Cc1nnc(N2CCOC(C)(C(=O)N(C)C)C2)c2ccccc12` (stereo unspecified), with -9.51%; and `CCNC(=O)COc1ccccc1N1CCCC(C)C1` (stereo unspecified), with 36.2%.
Then `COCC(=O)N1CCC2(CC1)CN(CC1CC1)c1ccc(F)cc12`, with 77.4%; and `O=C(O)CCn1ccc2cc(Br)ccc21`, with 24.7%.
With `COC(=O)N1CCN(Cc2ccccc2C(C)(C)C#N)CC1`, the INHIBITION was 39.2%.
Then `O=C(CCc1ccsc1)NCC1CCN(c2ccccc2)C1` (stereo unspecified), with 2.74%.
Then `Cc1cc(C)n(C2CCN(S(=O)(=O)N3CCC(C)CC3)CC2)n1`, with 19.3%; and `Cc1cc(N2CCN(CCO)CC2)nc(-c2ccncc2)n1`, with 30%.
As for `CCC1=N[C@@]2(CC[C@@H]3CN(C(=O)NCc4ccccc4)C[C@@H]32)C(=O)N1`, the INHIBITION stood at 50%.
On to `O=C(NCCNS(=O)(=O)c1ccc(C(F)(F)F)cc1)c1ccoc1`, for which the INHIBITION is on record as 0.266%.
Then `Cc1nonc1OCCNC(=O)CCCc1ccc(Cl)cc1`, with 57.8%; and `CC(C)CN1CCC2(C=C(C(=O)N3CCCC3)c3ccccc32)CC1`, with -17%; and `O=C(NC[C@H]1CCCC[C@H]1O)c1cccc2[nH]c(-c3ccco3)nc12`, with 23.3%.
Then `OCC(O)CSCc1cc(Cl)ccc1Cl` (stereo unspecified), with 5.41%.
In the case of `CN(CC1CC1)c1ccc2ccc(C(=O)NCCc3ccccc3)cn12`, the INHIBITION worked out at 38.3%.
Under `CCC(=O)N(c1ccc(C(=O)OC)cc1C)C(C)C` stands 20.9%; under `Cc1cn2c(n1)C(CNCC1=Cc3ccccc3OC1)CCC2` (stereo unspecified), 88.5%; under `CC(C)(C)c1n[nH]c(C2CN(Cc3nnc(C4CCC4)o3)CCO2)n1` (stereo unspecified), -38.2%.
Then `CNC(=O)CCc1cc(C)nc(C2CCCCN2)n1` (stereo unspecified), with 26.3%.
Regarding `CCc1ccc(S(=O)(=O)NCC2CCN(c3cnccn3)CC2)s1`, the INHIBITION was 83%.
On to `Cn1cccc1C(=O)N1CC[C@H]2[C@@H]1CCC(=O)N2c1ccccc1`, for which the INHIBITION was 43.8%.
Under `CNc1ncccc1C(=O)N1CCCC2(C1)C(=O)N(C)c1ccccc12` (stereo unspecified) stands -4.35%; under `CSCC[C@H](NC(=O)Cn1ccc2ccc(Cl)cc21)C(=O)O`, -30.8%.
Under `OCCNC1CCc2cc3c(cc21)OCCO3` (stereo unspecified) stands 55.1%.
Then `Cc1nc(C)c(C(=O)N2CCN(CCOc3ccccc3C)CC2)o1`, with 66.3%; and `CCC(=O)Nc1ccccc1Sc1nc(Br)nn1C`, with 3.31%; and `Cc1cncc(C(=O)N2CCC3(CC2)NC(=O)CC3c2ccccc2)c1` (stereo unspecified), with -3.88%.
Take `CCOC(=O)C(C)Nc1cccc(COCc2ccco2)c1` (stereo unspecified): the INHIBITION is given as 12.1%.
Then `CNC(=O)[C@@H]1CCO[C@@H]2CCN(C3CCOCC3)C[C@@H]21`, with -46.9%.
Under `Cn1nc(CN2CCC(c3ccncc3)CC2)c2c(Cl)cccc21` stands -18.1%.
Regarding `O=C(c1cnccn1)N1CCC2(CC1)CC(Oc1ccccc1)CO2` (stereo unspecified), the INHIBITION was 41.3%.
As to `CC(=O)NCCNC(=O)CN1CCCC1c1c(C)nn(C)c1C` (stereo unspecified), the INHIBITION worked out at 60.2%.
On to `CCCc1nnc(NCCCn2nc(C)c(Cl)c2C)o1`, for which the INHIBITION is 16.1%.
Under `Fc1ccc(-c2nnc(CN3CCCC3Cn3cccn3)o2)cc1` (stereo unspecified) stands 11.6%.

For the origin of these results see ChEMBL document CHEMBL4513216, “Probing the Open Global Health Chemical Diversity Library for Multistage-Active Starting Points for Next-Generation Antimalarials” (ACS Infect Dis, 2020).
